# Out of some 360,000 compounds screened, about 7,300 (2%) were called active. Many of the other results were omitted from the sample, so actives are more common in it than they were. Values without a mark were called inactive. Rule as the data show it: active = inhibition above about 50%; inactive = the rest.
# Test: inhibitors of TWEAK-Fn14 signaling, primary screen, luciferase reporter cells, uHTS (AID 1159606)
# Conditions: TWEAK-stimulated Fn14 reporter cells, luciferase luminescence, 8 h; at 10 µM; active compounds read high
row,SMILES,inhibition
1,CCOC(=O)c1sc2nc(C)nc(Nc3ccc(OC)c(OC)c3)c2c1C,10.5%
2,COc1ccc(NC(=O)CCCNC(=O)Cn2cnc3sc4c(c3c2=O)CCCC4)cc1OC,4.82%
3,Cc1ccc(C(=O)Nc2ccc3c(c2)OCCO3)cc1S(=O)(=O)N1CCOCC1,-15.2%
4,Cc1ccc(Cc2c(-c3ccccc3)nc3ccc(Cl)cn23)cc1,-20.8%
5,COc1ccc(/C(O)=C2/C(=O)C(=O)N(c3nc(C)c(C)s3)C2c2ccco2)cc1 (stereo not drawn),15.4%
6,CCOc1ccc(N/C=C/C(=O)c2ccccc2)cc1,70.8% (active)
7,Nc1ccc(C(=O)N2CCN(S(=O)(=O)c3ccc(Cl)cc3)CC2)cc1[N+](=O)[O-],-5.64%
8,CCc1ccccc1N1CN(Cc2ccco2)CNC1=S,-34%
9,CCOc1c2ccc(C(=O)NCc3ccc4c(c3)OCO4)cc2nn1C,-1.73%
10,N#Cc1ccc(-c2nc3c(Cl)cc(C(F)(F)F)cn3c2Cc2ccccc2C(F)(F)F)cc1,-2.71%
11,O=C(CCCC(=O)N(CC(=O)NC1CCCC1)Cc1ccccc1Cl)Nc1ccccn1,5.53%
12,Cc1oc2c(C)c3oc(=O)c(CC(=O)N[C@@H](CC(C)C)C(=O)N[C@@H](Cc4ccccc4)C(=O)O)c(C)c3cc2c1C,-9.29%
13,CCOc1ccc(Br)cc1S(=O)(=O)N1CCC(C(=O)O)CC1,0.18%
14,CCOc1ccc(Nc2nc(Cl)nc(N3CCN(c4ccc(OC)cc4)CC3)n2)cc1,1.18%
15,O=S1(=O)CCC(NC(=S)SCc2ccccc2Br)C1 (stereo not drawn),54.2% (active)
16,O=c1oc(/C=C/c2ccccc2)nc2ccccc12,55.3% (active)
17,Cc1ccc([C@@H]2CC(=O)[C@@H]3CN(S(=O)(=O)c4ccc(C)cc4)[C@H](c4ccccc4F)C[C@@H]3N2S(=O)(=O)c2ccc(Cl)cc2)cc1,-13.3%
18,O=C(OCC(=O)N1CCN(C(=O)c2ccco2)CC1)c1cccc(O)c1,-18.9%
19,COc1ccc(NC(=S)NC2CCS(=O)(=O)C2)cc1 (stereo not drawn),-0.47%
20,CCN1C[C@@H]2[C@@H]3C(=O)N(C)C(=O)[C@@H]3[C@](C)(C1=O)N2C(=O)c1ccccc1,11.5%
21,CN1CCN(c2ccc(NC(=O)c3ccc4c(c3)OCCO4)cc2Cl)CC1,17.5%
22,CC1(C(=O)NS(=O)(=O)c2ccccc2)CCN1C(=O)C1CCCCC1 (stereo not drawn),-10.4%

row,SMILES,inhibition
1,O=C(NCC(=O)N1CCN(c2ccccc2O)CC1)c1ccc2ccccc2c1,-22.9%
2,COCCCn1c(-c2cccs2)nc2nc3ccccc3nc21,34.3%
3,COCCCNC(=O)Cc1ccc(-n2c(C)nc3cccnc32)cc1,84.3% (active)
4,Cc1cc2c(cc1S(=O)(=O)NCc1ccc(Cl)cc1)OCC(=O)N2,-8.95%
5,CCc1nc2ccc(C(=O)Nc3ccc(OC)c(OC)c3)cn2c1N(C)C(=O)c1cccc(OC)c1,-18.4%
6,COc1ccc(N(CC(=O)Nc2cc(OC)ccc2OC)S(=O)(=O)c2c(C)noc2C)cc1,-0.61%
7,COc1ccc(CC(=O)Nc2nc(-c3ccc(F)c(F)c3)cs2)cc1OC,59% (active)
8,Cc1ccnc(SCCn2c(N(C)Cc3ccccc3)nc3c2c(=O)n(C)c(=O)n3C)n1,-11.8%
9,O=S1(=O)CC(N2CCN(Cc3ccccc3F)CC2)CN1Cc1cn(Cc2ccccc2)nn1 (stereo not drawn),5.09%
10,CC1Sc2ccc(S(=O)(=O)CCC(=O)NCc3ccccc3Cl)cc2NC1=O (stereo not drawn),0.42%
11,Cc1ccc(S(=O)(=O)N2[C@@H](c3cccc4ccccc34)C(C(=O)O)=C[C@H]2C(C)(C)C)cc1,14.3%
12,CCCc1ccc(OCCNC(=O)c2ccccc2Br)cc1,-12.5%
13,Cc1ccc(-c2csc(NC(=O)C3=COCCO3)n2)cc1C,1.4%
14,CSc1ccc(/C=C2\NC(=O)NC2=O)cc1,-11.1%
15,CC(C)=CC(=O)Nc1nnc(-c2ccc(F)cc2)s1,-55.7%
16,O=C(Nc1ccccc1Cl)/C(Cl)=C(\Cl)S(=O)c1ccccc1 (stereo not drawn),105% (active)
17,c1c2c(cc3sc(N4CCCCC4)nc13)OCCO2,98.9% (active)
18,COc1ccc(-c2nc3ccc(Br)cn3c2Cc2ccc(C)cc2)cc1OC,-20.3%
19,Cc1nc2nc(SCC(=O)c3ccccc3)[nH]c2cc1Br,-4.34%
20,CC1Cc2ccccc2N1S(=O)(=O)c1c(N)n(C)c(=O)n(C)c1=O (stereo not drawn),-4.11%
21,CC1CN(C(=O)CCC(=O)NCCCN2CCC(Cc3ccccc3)CC2)c2cc(Cl)ccc2O1 (stereo not drawn),-12.8%
22,COc1ccc(C(=O)N2CCCCC2c2cc(C(=O)Nc3ccccc3)no2)cc1 (stereo not drawn),-7.61%

row,SMILES,inhibition
1,CCOC(=O)[C@]12CCC=C1N(Cc1ccco1)C(=O)[C@H](CC(=O)NCc1cccc(C(F)(F)F)c1)C2,11.1%
2,CC(Nc1nc(C(F)(F)F)nc2ccccc12)c1cccs1 (stereo not drawn),60.9% (active)
3,O=C1C2C3C=CC(C4CC34)C2C(=O)N1c1nccs1 (stereo not drawn),17.6%
4,CSc1nc2nc3c(c(=O)n2[nH]1)CCC3,-0.44%
5,OC[C@@H]1CN(Cc2ccncc2)C[C@H](n2cnc3c(N4CCN(c5ccccc5)CC4)ncnc32)O1,29.9%
6,CN(C)N=Nc1ccc2nc[nH]c2c1,-9.3%
7,CSc1ncccc1C(=O)Nc1ccc2c(c1)OCO2,1.24%
8,COc1ccc(-c2cn3ccc(C)cc3n2)cc1,81.6% (active)
9,C=CCN1CCN(C(=O)CCCc2ccccc2)CC1,86.5% (active)
10,COCCNc1nc2nonc2nc1N1CCCC1c1nccs1 (stereo not drawn),-4.57%
11,C#CCN(N(C)c1ncc(C(F)(F)F)cc1Cl)S(=O)(=O)c1ccc2ccccc2c1,18%
12,CC(C)Nc1ncnc2c1ncn2[C@H]1CN(Cc2ccncc2)C[C@@H](CO)O1,-31.2%
13,Cc1c(CCC(=O)O)c(=O)oc2cc(OCc3ccc(Br)cc3)ccc12,6.88%
14,O=C(Nc1cccc(S(=O)(=O)N2CCCC2)c1)c1cncc(Br)c1,13.2%
15,COc1cc2nnn(-c3ccncc3)c2cc1OC,1.57%
16,CCOC(=O)C(C)n1nc(-c2ccccc2)c2ccccc2c1=O (stereo not drawn),7.15%
17,CC1Cc2[nH][nH]c(=O)c2C(C2CC2)O1 (stereo not drawn),4.07%
18,COCn1c(C(O)c2ccccc2)cc2ccccc21 (stereo not drawn),3.63%
19,O=C(COC(=O)c1cc(=O)[nH]c2ccccc12)Nc1nc(-c2cccc(Br)c2)cs1,75.8% (active)
20,Cc1csc(=O)n1CCC(=O)OCC(=O)Nc1ccc(N2CCOCC2)cc1,-8.76%
21,Cc1ccc(N/C=C/C(=O)c2ccccc2)cc1C,66.8% (active)
22,Cc1cn(C2C=CC(CO)O2)c(=O)[nH]c1=O (stereo not drawn),-1%

row,SMILES,inhibition
1,NC(N)=Nc1nc(-c2ccccc2)c2cc(Cl)ccc2n1,-9.76%
2,Nn1c(SCC(=O)Nc2ccc3c(c2)CCC3)nnc1C1CC1,1.14%
3,CCOC(=O)N1CCN(C(=O)C[C@@H]2C[C@@]3(C(=O)OC)CCCCC=C3N(CCC3=CCCCC3)C2=O)CC1,-5.06%
4,COC(=O)CCNc1ccc2c(c1)OCCO2,93.8% (active)
5,COc1ccc(OC)c(NC(=O)C2CCCN2S(=O)(=O)c2ccc3c(c2)CC(C)N3C(C)=O)c1 (stereo not drawn),-20.4%
6,CN(C)CCCOc1ccc(-c2ccc3nccn3c2)cn1,-18.9%
7,CC1(C)CC(=O)C2=C(C1)N=C1SCCC(=O)N1C2c1ccc(C(F)(F)F)cc1 (stereo not drawn),1.88%
8,COc1ccc(CN(Cc2ccco2)S(=O)(=O)c2ccc(S(=O)(=O)N3CCCC3)cc2)cc1,-30.2%
9,COc1ccc(/C=N/Nc2ccccc2C(=O)O)cc1,57% (active)
10,Cc1ccc(-n2cc3ccc([N+](=O)[O-])cc3n2)cc1,39.8%
11,Cc1ccc(-c2nnn(CC(=O)N(Cc3ccco3)C(C(=O)NC(C)(C)C)c3ccncc3)n2)o1 (stereo not drawn),-9.3%
12,Cc1ccccc1-n1nnc2c(=O)oc3ccccc3c21,-3.42%
13,OCCN1CCN(C(=S)c2ccc(-c3ccccc3)cc2)CC1,54.4% (active)
14,CC(=O)c1c(C)[nH]c(C(=O)COC(=O)c2cccs2)c1C,-16.3%
15,O=C1CSC(=S)N1c1ccc(O)cc1,75.1% (active)
16,FC(F)(F)Oc1ccccc1C(c1nnnn1C1CCCCC1)N1CCN(C/C=C/c2ccccc2)CC1 (stereo not drawn),24.4%
17,Cc1cc(C(=O)OCC(=O)Nc2ccc(F)c(F)c2)c(C)o1,-6.41%
18,CCOc1ccc(S(=O)(=O)Nc2cccc(C(=O)NCC3(N4CCCCC4)CCCCC3)c2)cc1,-1.13%
19,O=[N+]([O-])c1c(NCCO)cc(Sc2nc3ccccc3s2)c2nonc12,9.76%
20,CCOC(=O)[C@]12CCCC=C1N(Cc1ccc3c(c1)OCO3)C(=O)[C@H](CC(=O)NCc1cccs1)C2,15.5%
21,COc1cccc(-c2ccc(SCC(=O)N3CCN(c4ccccc4)CC3)nn2)c1,-23.8%
22,Cc1cccc(CN2CCC(CNC(=O)Nc3ccc(F)c(Cl)c3)CC2)c1,10.9%
